Consider 30 compounds from ChEMBL document CHEMBL1157539, “Thousands of chemical starting points for antimalarial lead identification” (Nature, 2010).

What all share (assay type): functional
The test system of assay [1] is Plasmodium falciparum. The experiment in a line: GSK_TCMDC: Inhibition of Plasmodium falciparum 3D7 in whole red blood cells, using parasite LDH activity as an index of growth. Test compounds present at 2uM.
Assay [2] deals with Plasmodium falciparum. The assay is described as follows: GSK_TCMDC: Inhibition of Plasmodium falciparum Dd2 in whole red blood cells, using parasite LDH activity as an index of growth. Test compounds present at 2uM.
The next assay relates to HepG2. The experiment in a line: GSK_TCMDC: Percent inhibition of human HepG2 cell line. Test compounds present at 10uM.

The Inhibition is the percentage by which the read-out fell short of the control. For `CC(C)(CNC(=O)C1CCN(CCOc2ccc(F)c(F)c2)CC1)c1nc(-c2ccc(Cl)c(O)c2)c(-c2ccncc2)[nH]1.Cl`, the Inhibition is 100% in the assay with Plasmodium falciparum [1], 19% in the assay on Plasmodium falciparum [2] and 41% in the assay on HepG2.
With `Cc1cccc2nc(-c3ccc(-c4cccc(CNCc5cccc(N)c5)c4)s3)[nH]c12.O=C(O)C(F)(F)F`, the results for the Inhibition in the assay on Plasmodium falciparum [1], with Plasmodium falciparum [2] and with HepG2 were 100%, 85% and 15%, respectively.
For `COc1ccc2nccc(N3CCC(CCNCc4ccc5c(n4)NC(=O)CS5)CC3)c2n1.Cl`, in that order: 100%, 75% and 32%.
For `CCc1ccccc1N1CCN(CCCC(=O)c2ccc(NC(=O)c3ccc(Cl)cc3)cc2)CC1`, in that order: 90%, 4% and 17%.
For `CC(C)N1CCN(c2ccc(OCCCN3CCN(c4cccc(Cl)c4Cl)CC3)c(C(F)(F)F)c2)CC1`, in that order: 94%, 37% and 79%.
On to `CN1CCN(c2cc3c(cc2Br)CCN3C(=O)Nc2ccc(-c3cnc4ccccc4c3)cc2)CC1`, for which the Inhibition in the assay with Plasmodium falciparum [1] stood at 99%; with Plasmodium falciparum [2] it was 79%; with HepG2, 100%.
For `O=C(Nc1ccc2c(c1)CCC2)c1cccc(CN2CCCN(Cc3cccc(O)c3)CC2)c1.O=C(O)C(F)(F)F`, in that order: 91%, 20% and 10%.
For `Cc1ccc(Nc2nc(N/N=C/c3cccc(O)c3)nc(Nc3ccc([N+](=O)[O-])cc3)n2)cc1C`, in that order: 100%, 69% and 0%.
For `Cc1ccccc1-c1cc(=O)c2cc(NC(=O)c3cccs3)ccc2o1`, in that order: 96%, 95% and 22%.
On to `CC(=O)Nc1ccc(C(=O)Nc2cccc(-c3cccc(-c4nc5cc(C(F)(F)F)ccc5[nH]4)c3)c2)cn1`, for which the values for the Inhibition in the assay on Plasmodium falciparum [1], in the assay with Plasmodium falciparum [2] and in the assay with HepG2 were 100%, 97% and 8%, respectively.
For `COc1ccc2nccc([C@@H](O)CN3CCC(NC(=O)Cc4ccc(Br)c5ccccc45)CC3)c2c1`, in that order: 98%, 40% and 10%.
For `COc1ccccc1CN1CCC(NC(=O)c2ccc(-c3cccc(C(F)(F)F)c3)s2)CC1.O=C(O)C(F)(F)F`, in that order: 85%, 12% and 83%.
For `Cn1cncc1C(=O)Nc1cccc(-c2ccc(-c3nc4ccccc4[nH]3)cc2)c1`, in that order: 99%, 11% and 0%.
For `Cc1cccc(Cl)c1S(=O)(=O)Nc1cccc(CCN2CCC(N3CCCCC3)CC2)c1`, the figures for the Inhibition with Plasmodium falciparum [1], in the assay on Plasmodium falciparum [2] and in the assay on HepG2 were 91%, 18% and 34%, respectively.
For `N#Cc1ccc(N[C@@H](CC2CCCCC2)C(=O)Nc2ccc(-c3ccccc3)cc2)c2ccccc12.O=C(O)C(F)(F)F`, in that order: 100%, 99% and 34%.
Consider `CN(C)CCNC(=O)c1ccc(-c2cnc3ccc(NCc4ccc(Cl)c(Cl)c4)nn23)cc1`, for which the Inhibition in the assay on Plasmodium falciparum [1] is on record as 98%; in the assay on Plasmodium falciparum [2], 98%; in the assay on HepG2, 60%.
With `CCNc1cc(C(=O)N[C@@H](Cc2ccccc2)[C@H](O)CNC(C)(C)CSCC(C)C)cc(N2CCCC2=O)c1`, the Inhibition in the assay with Plasmodium falciparum [1] is 100%; in the assay on Plasmodium falciparum [2] it was 97%; in the assay on HepG2, 0%.
In the case of `Cn1c(NC2CCN(CC3CCN(C(=O)/C=C/c4ccc(Cl)c(Cl)c4)CC3)CC2)nc2ccccc21`, the values for the Inhibition in the assay with Plasmodium falciparum [1], with Plasmodium falciparum [2] and in the assay with HepG2 were 100%, 100% and 99%, respectively.
Take `CCCN(CC1CC1)c1ncc(-c2cccc(CNCc3ccccc3O)c2)cn1`: the Inhibition in the assay on Plasmodium falciparum [1] is reported as 97%; in the assay on Plasmodium falciparum [2], 98%; in the assay on HepG2, 15%.
For `Cc1nnsc1C(=O)Nc1ccc(-c2ccc(-c3nc4ccccc4[nH]3)s2)cc1`, the results for the Inhibition with Plasmodium falciparum [1], in the assay on Plasmodium falciparum [2] and in the assay with HepG2 were 92%, 38% and 49%, respectively.
In the case of `O=C(/C=C/c1ccc(Cl)c(Cl)c1)NCCCCCCN1CCCN(C(=O)Nc2cc(F)cc(F)c2)CC1`, the Inhibition is reported as 99% with Plasmodium falciparum [1], 0% with Plasmodium falciparum [2] and 25% in the assay with HepG2.
For the compound `CO/C(=C\C=C\c1cc2cc(Cl)c(Cl)cc2[nH]1)C(=O)NCCCN1CCN(c2cccc(OCC(=O)Nc3cccc(C(=O)c4ccccc4)c3)c2)CC1`, the Inhibition amounted to 94% in the assay on Plasmodium falciparum [1], 88% with Plasmodium falciparum [2] and 48% in the assay on HepG2.
For `O=C(N[C@H]1CCN(Cc2ccc(OCCN3CCCC3)c3ccccc23)C1)c1ccc(Cl)c(Cl)c1.O=C(O)C(F)(F)F`, in that order: 100%, 51% and 90%.
For `CN1CCC(NC(=O)c2cccc(Nc3cc(Nc4cccc(Br)c4)ncn3)c2)CC1`, in that order: 94%, 6% and 25%.
For `CCN(CC)CCN(Cc1ccc(-c2ccc(C(F)(F)F)cc2)nc1)C(=O)Cn1c(SCc2ccc(F)cc2)nc(=O)c2sccc21.O=C(O)C(O)C(O)C(=O)O`, in that order: 96%, 66% and 43%.
In the case of `CCOc1ccccc1C=CC(=O)Nc1ccc2nc(N3CCN(C)CC3)cc(C)c2c1`, the Inhibition in the assay with Plasmodium falciparum [1] was found to be 100%; in the assay on Plasmodium falciparum [2] it was 91%; with HepG2, 16%.
For `CCCNC(=O)CN1CN(c2ccccc2)C2(CCN(C(=O)c3ccc(C(C)(C)C)cc3)CC2)C1=O`, in that order: 99%, 98% and 0%.
For `CCCc1cc(Cc2cnc(N)nc2N)cc(CCC)c1OCCCCC(=O)OCC`, in that order: 93%, 0% and 1%.
For `CCOC(=O)C1=C(C)N=c2sc(=Cc3ccccc3O)c(=O)n2C1c1ccc(OC)c2ccccc12` (stereo not given), in that order: 97%, 38% and 0%.
Consider `Fc1cc(Cl)ccc1Nc1ccnc2cc(-c3scnc3CNCCN3CCOCC3)ccc12`, for which the Inhibition with Plasmodium falciparum [1] turned out to be 99%; in the assay on Plasmodium falciparum [2], 84%; in the assay on HepG2, 0%.
